Experimental data from the supplement of paper PMC3334620.
In all, about 33,000 sequences were measured (“E-score (-0.5 to 0.5)”: median about -0.035, highest 2% from about 0.35 on). This is one part of a sample in which the highest values are shown more often than they occur.

Molecular target: T1, Pdr3 (UniProt P33200)
T1 sequence: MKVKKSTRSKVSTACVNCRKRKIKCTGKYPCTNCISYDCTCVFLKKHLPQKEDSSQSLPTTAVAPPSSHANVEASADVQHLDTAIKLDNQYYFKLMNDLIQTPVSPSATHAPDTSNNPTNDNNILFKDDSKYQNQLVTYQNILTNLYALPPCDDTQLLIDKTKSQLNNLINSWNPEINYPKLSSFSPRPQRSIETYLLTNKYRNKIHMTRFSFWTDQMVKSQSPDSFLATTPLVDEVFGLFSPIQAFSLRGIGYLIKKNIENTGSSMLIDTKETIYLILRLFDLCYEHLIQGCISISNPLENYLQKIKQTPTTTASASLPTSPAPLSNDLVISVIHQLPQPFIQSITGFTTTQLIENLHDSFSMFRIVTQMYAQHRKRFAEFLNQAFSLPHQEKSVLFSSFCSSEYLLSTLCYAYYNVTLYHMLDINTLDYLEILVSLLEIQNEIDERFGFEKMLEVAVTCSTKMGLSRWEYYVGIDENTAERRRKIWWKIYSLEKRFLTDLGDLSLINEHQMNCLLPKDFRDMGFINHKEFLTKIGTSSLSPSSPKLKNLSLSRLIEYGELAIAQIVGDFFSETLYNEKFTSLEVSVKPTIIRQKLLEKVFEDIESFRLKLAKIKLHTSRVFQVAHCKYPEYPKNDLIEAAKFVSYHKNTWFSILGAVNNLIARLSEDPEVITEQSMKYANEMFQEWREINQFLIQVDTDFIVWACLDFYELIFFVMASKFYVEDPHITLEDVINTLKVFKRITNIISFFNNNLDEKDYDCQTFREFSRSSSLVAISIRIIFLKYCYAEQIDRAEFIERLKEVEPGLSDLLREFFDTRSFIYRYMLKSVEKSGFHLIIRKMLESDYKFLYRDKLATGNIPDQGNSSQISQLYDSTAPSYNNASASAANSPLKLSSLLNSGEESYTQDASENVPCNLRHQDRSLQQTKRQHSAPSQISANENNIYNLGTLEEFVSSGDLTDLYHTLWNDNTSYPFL
Experiment: PBM E-score (8-mer binding enrichment) (E-score (-0.5 to 0.5)); higher = stronger / more preferred TF binding
Conditions: protein concentration: 200 nM; construct: GST-full length
Description: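 Universal 'all 10-mer' protein binding microarrays (Agilent AMADID 015681) probed with GST-tagged S. cerevisiae TFs (full-length or DBD) made by in vitro transcription/translation (PURExpress), about 100-200 nM. Bound TF was detected with fluorescent anti-GST. Each ungapped 8-mer (which stands for itself and its reverse complement) is scored by the PBM enrichment score (E-score), a modified Wilcoxon-Mann-Whitney statistic from -0.5 to +0.5, computed with the Universal PBM Analysis Suite. Scale: above 0.35 generally sequence-specific binding.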

Sequence	PBM E-score
TGAACGAA	-0.195
ATTATCCG	0.388
CCTCCGAA	0.152
GCCGCGCA	0.188
CCCCGCAG	0.225
ACAGCCCG	0.0226
AGTGTTCC	0.301
CAGGAGAG	-0.174
AGCGGAAA	0.391
CATGATTA	0.0563
CCGGGGGC	0.235
AGCATAAG	-0.0742
CAATCCGC	0.265
GCACGGGA	0.315
TCTCCGAA	0.257
AGGAATCA	-0.0475
AATATTCC	0.362
CCCACTCA	-0.108
GGGGGAAC	-0.165
TACCCGTA	0.0329
ACCGGAAA	0.405
ACTGAGAA	-0.121
CAATTCTC	-0.138
ACAATTTG	-0.117
GATCCCGC	0.371

Sequence	PBM E-score
AATCCTCA	-0.244
GATGGAAC	0.06
AGGAAAAG	0.0387
ATGAAGCA	-0.152
ACGTTCCG	0.445
ACTATCAC	-0.18
AAGGAAGT	0.0783
CACCCGTA	0.151
CCGATGGC	0.175
AATCCCAT	-0.0271
CAGCCCGC	0.00736
TGGATAAA	0.103
CATCCCGA	0.352
CTAGGTTC	0.154
TGGGATAA	-0.102
CTCACCAA	0.136
ATCTTTCC	0.265
CAACCGCG	0.369
AGAGGGGC	-0.138
AAGCGGAT	0.309
AGCCTCGG	0.156
CTTGACAC	-0.222
GGGCGTAC	-0.00965
CGCCCGAA	0.117
GAGGAAAC	0.053

Sequence	PBM E-score
ATCGGACG	0.209
CCGGAGCG	0.37
CCCCCCGG	0.132
AAGGGCAC	-0.157
GGAACGCA	0.275
AACGGACA	0.363
CCGGGCCG	0.399
ATGGAAGA	-0.243
ATTCCAGC	0.0377
CATAACGC	-0.102
CTGTCGCC	0.0223
GTAACCGA	0.0824
GCGGATAA	0.342
TATGTCAA	0.0343
CAACGGAA	0.47
GCGCGGTA	0.28
AATCCGCT	0.16
CCGGAGTC	0.384
CACTTTAG	-0.149
GGACGGAC	0.293
CACGGACA	0.355
GTGCGACA	-0.0394
CGCGCGGA	0.383
GTACGGTA	0.0177
AAATTCAT	-0.0189

Sequence	PBM E-score
CCCCGGTA	0.122
ATCCCGTC	0.311
CTCCGGGA	0.399
GACGGATC	0.313
ATGGTCCA	-0.203
AATGGTAG	-0.0896
AATCATGT	-0.0895
ATCCCGTG	0.396
ATGGAGCG	0.0393
AGATCCCC	0.015
GCGGGACC	0.323
ATCTTCCA	-0.196
CAGGGGGA	-0.286
TCGGGTAA	0.0953
GTCAGTAA	-0.145
AAATCCAT	0.17
ACTTTCAG	-0.184
AAACCGGA	0.346
GCCCCGGC	0.163
CCATGGAA	0.156
CGGGATCC	0.417
GGCGGGCA	0.219
ATCCCGCG	0.465
CGGACCCG	0.392
GGCTAAAC	-0.135

Sequence	PBM E-score
GAAGGAAC	0.0934
AAGCCGCC	0.0806
ATCCCAGA	-0.204
ACGCGGTA	0.0327
TCACTGAA	0.0661
CTGGGAGC	-0.192
ATCGGACC	0.313
GCCGGGCA	0.282
CGTACCAC	-0.102
GGTCAAAC	0.0507
ACGGAAAT	0.452
TTCCCCAA	-0.0249
GTCTTCAA	-0.189
AGAGAGTC	-0.249
ATGGATCA	-0.0186
CCGCCAGC	0.105
GCGCCCAC	-0.0118
CATTCCAA	-0.102
ACGGACCT	0.275
CGTCGGAG	0.178
ACGTTCCA	0.0623
GATTCCGA	0.454
CACTCATG	-0.257
CTCCGAGA	0.274
GGATTTGA	-0.0356

Sequence	PBM E-score
CTACCGAA	-0.0817
ACTAAACT	-0.121
TTAGCGAA	0.0125
CGGACGAA	0.372
CCGGGAAC	0.362
GGTTTCGA	0.134
GATCGCCC	0.00089
TCGTACGA	-0.293
CCCCCGGC	0.037
AGCGGACA	0.154
GATGAAAC	0.0428
ACAAGCCC	-0.157
CATGCCGG	0.36
CGGGTTCA	0.304
ATGTTTAC	-0.0373
GTTACCCA	-0.159
ATTGTCGG	0.193
ACCTCGGC	0.307
CCCATGGA	-0.0126
ATTTTGGC	0.16
GCGGGGCA	0.129
ACGAATAT	0.0203
CCGGGACG	0.365
AAACGGTA	0.172
CCGGGAAG	0.359

Sequence	PBM E-score
GCGGATCC	0.409
CTATCCTA	-0.0548
ATTTTCCG	0.432
CAAATTGC	0.0819
CGGCTCGA	0.174
AGCCCGGC	0.264
ACCGGCCG	0.35
GACAAGTA	0.00093
CATCCGTA	0.282
AGCCGGTG	0.187
CGGCCTAC	0.158
AGCGAAGG	-0.0572
GTGGAAGA	-0.0507
ACGGGGAA	0.204
GTTTCCGA	0.429
TAGTTGGA	-0.0882
TACACGGA	0.3
TATTCCCA	0.0626
CAGGAAAC	-0.0475
CGGAAACG	0.396
AAACCCGA	0.243
CTGGCCAA	0.0275
AGTCGACC	0.0168
CGGCATTA	0.357
